Values joined by “and” are separate entries in the source; they are usually repeats but may differ in a detail not shown here. Equal entries are not always repeated. Where two headings read alike, the source gives them in different places.
Experiments:
Conditions in all cases: concentration: 1 μM, replicates: in singlicate, n = 1
MKK7 = tested on: MKK7
MKNK1 = tested on: MKNK1
MKNK2 = tested on: MKNK2
MLCK = tested on: T1, MLCK
T1 construct: gene MYLK3

MLK1 = tested on: T2, MLK1
T2 construct: gene MAP3K9

MLK2 = tested on: MLK2
MLK3 = tested on: MLK3
MRCKA = tested on: MRCKA
MRCKB = tested on: T3, MRCKB
T3 construct: gene CDC42BPB

MST1R = tested on: MST1R
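Also: KINOMEscan kinase panel screen.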

Row | SMILES | %Inh (MKK7) | %Inh (MKNK1) | %Inh (MKNK2) | %Inh (MLCK) | %Inh (MLK1) | %Inh (MLK2) | %Inh (MLK3) | %Inh (MRCKA) | %Inh (MRCKB) | %Inh (MST1R) | %Inh (MKK7; 1 µM) | %Inh (MKNK1; 1 µM) | %Inh (MKNK2; 1 µM) | %Inh (MLCK; 1 µM) | %Inh (MLK1; 1 µM) | %Inh (MLK2; 1 µM) | %Inh (MLK3; 1 µM) | %Inh (MRCKA; 1 µM) | %Inh (MRCKB; 1 µM) | %Inh (MST1R; 1 µM)
1 | NS(=O)(=O)c1cccc(-c2ccc3ncc(N4CCOCC4)nc3c2)c1 [GSK1535721] | 16% | 0% | 0% | 2% | 0% | 27% | 1% | 0% | 2% | 26% |  |  |  |  |  |  |  |  |  | 
2 | O=C1NC(=O)C(N2CCc3ccccc32)=C1c1cccc(Cl)c1 [SB-408010] | 0% | 18% | 46% | 0% | 0% | 0% | 0% | 0% | 15% | 5% |  |  |  |  |  |  |  |  |  | 
3 | COCCNC(=O)c1ccc(-c2cc(C(=O)NC3CC3)cc(F)c2C)cc1 [GW868318] | 37% | 22% | 25% | 13% | 0% | 41% | 0% | 0% | 14% | 20% |  |  |  |  |  |  |  |  |  | 
4 | CN(C1=C(c2ccccc2)C(=O)NC1=O)c1ccccc1 [SB-334860] | 47% | 5% | 8% | 0% | 0% | 0% | 19% | 18% | 0% | 12% |  |  |  |  |  |  |  |  |  | 
5 | Cn1ccc2ncnc(Oc3ccc(NC(=O)Nc4ccncc4)c(Cl)c3)c21 | 0% | 0% | 0% | 0% | 0% | 5% | 0% | 0% | 0% | 17% |  |  |  |  |  |  |  |  |  | 
6 | CCc1ccnc(/C=C/c2n[nH]c3cc(Sc4ccccc4C(=O)NC)ccc23)c1 | 0% | 0% | 0% | 1% | 9% | 4% | 20% | 0% | 1% | 16% |  |  |  |  |  |  |  |  |  | 
7 | COc1ccc(Nc2nccc(N3CCC(NC(=O)Nc4cccc(C(C)=O)c4)C3)n2)cc1 (centres unmarked) [GSK1379731] | 0% | 0% | 4% | 5% | 0% | 0% | 0% | 0% | 0% | 17% |  |  |  |  |  |  |  |  |  | 
8 | O=c1cc(N2CCOCC2)nc2n(Cc3cccc(Cl)c3Cl)c(C3CC3)nn12 [GSK2358994] | 0% | 0% | 0% | 0% | 0% | 0% | 14% | 0% | 0% | 14% |  |  |  |  |  |  |  |  |  | 
9 | N#Cc1c(N2CCOCC2)sc(-c2ccn[nH]2)c1-c1ccc(Cl)cc1 | 20% | 26% | 0% | 0% | 0% | 5% | 22% | 0% | 0% | 1% |  |  |  |  |  |  |  |  |  | 
10 | COc1ccc(CNC(=O)NC2CCN(c3ccnc(Nc4ccc(OC)cc4)n3)C2)cc1 (centres unmarked) [GSK1379727] | 14% | 0% | 0% | 0% | 0% | 0% | 0% | 0% | 4% | 40% |  |  |  |  |  |  |  |  |  | 
11 | O=c1cc(N2CCOCC2)nc2n(Cc3cccc4ccccc34)ccn12 [GSK2333389] | 0% | 0% | 3% | 0% | 0% | 2% | 0% | 0% | 0% | 12% |  |  |  |  |  |  |  |  |  | 
12 | Cc1cccc(Cn2ccn3c(=O)cc(N4CCOCC4)nc23)c1 [GSK2297542] | 0% | 0% | 3% | 0% | 18% | 0% | 18% | 0% | 6% | 39% |  |  |  |  |  |  |  |  |  | 
13 | O=c1cc(N2CCOCC2)nc2n(Cc3cccc(F)c3)ccn12 [GSK2297430] | 0% | 0% | 10% | 0% | 2% | 0% | 28% | 0% | 0% | 8% |  |  |  |  |  |  |  |  |  | 
14 | Cl.Oc1cccc(Nc2ccnc3cc(-c4ccncc4)ccc23)c1 [GW494601] | 0% | 0% | 21% | 0% | 0% | 0% | 1% | 1% | 0% | 36% |  |  |  |  |  |  |  |  |  | 
15 | Cc1ccc(C(=O)NCC(N)=O)cc1-n1c(C)cc(OCc2ccc(F)cc2F)c(Br)c1=O | 0% | 0% | 0% | 0% | 25% | 19% | 22% | 3% | 12% | 29% |  |  |  |  |  |  |  |  |  | 
16 | Fc1ccc(-c2ncn(CCCN3CCOCC3)c2-c2cccnc2)cc1 [SB-211743] | 8% | 0% | 0% | 0% | 0% | 39% | 17% | 0% | 19% | 0% |  |  |  |  |  |  |  |  |  | 
17 | CC(C)(CN)c1nc(-c2ccc(Cl)c(O)c2)c(-c2ccncc2)[nH]1.O=C(O)C(F)(F)F [SB-477794] |  |  |  |  |  |  |  |  |  |  | 26% and 0% | 9% and 0% | 9% and 0% | 0% and 14% | 0% and 7% | 0% and 10% | 0% and 32% | 46% and 35% | 76% and 72% | 39% and 0%
18 | O=C(NOCC1CC1)c1ccc(F)c(F)c1Nc1ccc(I)cc1Cl | 0% | 0% | 0% | 0% | 0% | 0% | 0% | 0% | 0% | 0% |  |  |  |  |  |  |  |  |  | 
19 | COc1cc2ncn(-c3cc(OCc4sccc4Cl)c(C(N)=O)s3)c2cc1OC [GSK448459] | 0% | 0% | 0% | 10% | 0% | 0% | 0% | 4% | 0% | 38% |  |  |  |  |  |  |  |  |  | 
20 | Cc1nnc(-c2ccc3ncc(-c4ccc(S(C)=O)cc4)n3c2)o1 (centres unmarked) | 18% | 0% | 35% | 0% | 0% | 0% | 0% | 9% | 0% | 0% |  |  |  |  |  |  |  |  |  | 

From PMC5540273 (PLoS ONE, 2017)
